Screens as filed in PubChem.
A selection: hits, their analogues and other compounds. The true share with any hit is near 10%.
3T3 cytotox = Cytotoxic Profiling in NIH 3T3 Cell Line of Diverse Libraries Using Quantitative High-Throughput Screening; Potency, µM (highest dose often 96.7 µM), hits mostly inhibitors; 4.3% of 94,000 active; NIH 3T3 viability, CellTiter-Glo ATP luminescence, 48-72 h; note: nearly all actives have a fitted effect of over 55% in size
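Cells were seeded at 400 per well, treated with pin-transferred compound, and kept 48 or 72 hr at 37 °C before CellTiter-Glo addition and luminescence imaging of cellular ATP.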
GPT2 inhibitor = Primary qHTS assay for inhibitors of Glutamate pyruvate transaminase 2 (GPT2); Alanine aminotransferase 2 (Homo sapiens), Q8TD30; Recombinant GPT2, coupled pyruvate oxidase/HRP Amplex Red fluorescence; Potency, µM (titrated, usually from 57.7 µM), usual class: inhibitors; 0.25% of 100,000 active; AID 1671188, 2021; note: nearly all actives have a fitted effect of over 60% in size
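Fluorescence read-out: pyruvate from GPT2 turnover coupled to pyruvate oxidase, HRP and Amplex Red (0.2mM ThPP, 0.2U/mL PO and HRP, 50uM Amplex final). Substrates 250uM a-KG, 2mM L-alanine; enzyme 10ng/uL; 30 min RT.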
FLuc inh = Firefly luciferase inhibition profiling of diverse chemical library using quantitative high-throughput screening; purified P. pyralis luciferase, luminescence, biochemical; Potency, µM (titrated, usually from 115 µM), actives largely listed as inhibitors; 2.5% of 76,000 active; AID 1347043, 2019; note: nearly all actives have a fitted effect of over 65% in size
Target sequence (P08659 whole entry, looked up): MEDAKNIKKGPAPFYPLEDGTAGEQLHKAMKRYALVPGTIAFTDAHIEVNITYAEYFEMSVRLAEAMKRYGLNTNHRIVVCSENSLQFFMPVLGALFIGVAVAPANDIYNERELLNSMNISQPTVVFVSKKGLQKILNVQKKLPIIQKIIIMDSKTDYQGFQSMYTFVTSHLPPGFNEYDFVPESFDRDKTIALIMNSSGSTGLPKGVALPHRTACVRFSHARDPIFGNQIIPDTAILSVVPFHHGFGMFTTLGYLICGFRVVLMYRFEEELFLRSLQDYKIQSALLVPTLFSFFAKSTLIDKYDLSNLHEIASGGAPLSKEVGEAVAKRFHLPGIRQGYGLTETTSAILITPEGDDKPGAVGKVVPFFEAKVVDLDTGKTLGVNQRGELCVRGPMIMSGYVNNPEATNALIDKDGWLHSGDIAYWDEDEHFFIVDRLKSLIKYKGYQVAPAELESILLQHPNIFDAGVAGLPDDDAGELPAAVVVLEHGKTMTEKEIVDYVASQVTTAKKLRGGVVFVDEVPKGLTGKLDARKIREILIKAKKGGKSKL
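Biochemical qHTS: compound (6-point titration) added to 10uM D-luciferin plus 10uM ATP in Tris acetate pH 7.5 buffer with Mg, Tween-20 and BSA, then purified enzyme at 10nM; light output imaged.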
HEK293 tox = Cytotoxic Profiling in HEK 293 Cell Line of Diverse Libraries Using Quantitative High-Throughput Screening. HEK 293 viability, ATP luminescence (CellTiter-Glo), 48-72 h. Potency, µM (top dose mostly 115 µM), most hits filed as inhibitors. 6.6% of 94,000 active. AID 1345083, 2018; note: nearly all actives have a fitted effect of over 60% in size
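HEK 293 cells at 250 cells/well were exposed to compounds by pintool transfer for 48 or 72 hr at 37 degree Celsius, 5% CO2. Viability was read as ATP-coupled luminescence with CellTiter-Glo after 10 min at room temperature.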
hNpr1 antagonist = Natriuretic polypeptide receptor (hNpr1) antagonism - Primary qHTS. Potency, µM (doses to about 46.3 µM), usual class: inhibitors. AID 1347048, 2019. 1.6% of 76,000 active. Atrial natriuretic peptide receptor 1 (Homo sapiens), P16066. HEK293 hNpr1 GloSensor cGMP, ANP-stimulated luminescence; calls by dose curve; note: nearly all actives have a fitted effect of over 60% in size
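Compound pre-incubated 30 min at room temperature on GloSensor-loaded HEK293 cells stably carrying hNpr1 and the pGS-40F cGMP biosensor. Stimulation uses hNppA at 0.1 nM final; luminescence is taken at baseline and 20 min post-agonist.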
Numbers stand for hits; i = inactive; ? = inconclusive; nt = no result given. Unless noted, calls come from the whole dose curve; as a rule, active = well fitted curve in the direction sought with a large enough effect; inconclusive = small, poorly fitted or top-dose-only effect, or another doubt; inactive = no such curve, though single readings can be large; an effect the other way counts as inactive or inconclusive.

SMILES	3T3 cytotox	GPT2 inhibitor	FLuc inh	HEK293 tox	hNpr1 antagonist
Cc1cccc(-c2cccc(CN3CCC(NC(=O)c4ccc(Cl)nc4)CC3)c2)c1	18µM	i	nt	14µM	nt
COc1ccc(C(=O)NCCNC(=O)c2cccc(-c3cc(F)ccc3OC)c2)cc1	?	i	nt	40µM	nt
COc1ccc(C)cc1Nc1nc(-c2ccc(OC)c(OC)c2)no1	?	i	?	?	i
Cc1ccc(C2=NC3(CCN(C(=O)c4ccc5c(c4)OCO5)CC3)ON2)cc1	i	i	35µM	?	i
NC(=O)[C@@H]1C[C@H](Oc2ccccc2)CN1C(=O)Cc1ccccc1	i	i	nt	i	nt
C=CCNC(=O)[C@@H]1Cc2cn(Cc3c(C)noc3C)c3cccc(c23)[C@H](CC(C)C)N1	112µM	i	i	100µM	i
CC(C)NC(=O)c1ccc2nnc(-c3cccc(OC(F)(F)F)c3)n2c1	?	i	nt	?	nt
COc1ccc(C2Cn3cnc(C(=O)N4CCC(C(=O)Nc5ccccc5)CC4)c3CO2)cc1 (centres undefined)	i	i	?	i	i
Cc1ccc(-c2nnc([C@H]3CCN(Cc4cccc(C#N)c4)C3)o2)cc1	?	i	?	?	i
Cc1ccccc1-c1cc(-c2cn[nH]c2)c2cncn2c1	71µM	i	i	?	i
COc1ccccc1CN1CCNc2cnc(-c3ccccc3)cc2C1	?	i	i	79.4µM	i
Fc1ccc(CN2Cc3[nH]cnc3C[C@H]2c2nc(-c3ccc(Cl)cc3)no2)cc1	50µM	i	i	63µM	i
CCc1ccccc1NC(=O)N1c2ccccc2CC1c1nc(C2CC2)no1 (centres undefined)	?	i	i	?	i
CC(C)Cn1c(=O)c(C(=O)N2CCOCC2)nc2cccnc21	i	i	nt	i	nt
CN1CC(C(=O)NCc2ccc(F)cc2)NC1=O (centres undefined)	i	i	nt	i	nt
CCCNC(=O)N1CCC(Cc2ccc(CCNC(C)=O)cc2)CC1	?	i	nt	45µM	nt
O=C1CCCCC(Cc2ccccc2)(C(=O)Nc2ccc(F)cc2)N1 (centres undefined)	i	i	i	i	i
CC(=O)N1CCN(C(=O)c2nc3sccn3c2-c2ccc(F)cc2)CC1	i	i	nt	i	nt
COc1ccc(-c2[nH]nc3ncc(-c4ccc([S+](C)(=O)[O-])cc4)nc23)cc1F	?	i	i	?	i
Cc1ccccc1-c1cnc2n[nH]c(-c3ccccc3)c2n1	50µM	i	i	89µM	i
O=C(O)COc1ccc(-c2nccc3c2C(=O)N(Cc2c[nH]c4ccccc24)CC(COc2ccc(F)cc2F)O3)cc1 (centres undefined)	?	i	44.7µM	i	i
CC(=O)N1CCC(Oc2ccccc2-c2nc(-c3ccccc3)no2)C1 (centres undefined)	?	i	i	?	i
O=[S+]([O-])(NC1CCCN(c2ccc3nnc(C4CC4)n3n2)C1)c1cccc(C(F)(F)F)c1 (centres undefined)	5.62µM	nt	nt	?	nt
COc1ccccc1-c1cccc(C(=O)N2CCN(C(=O)NC3CCCC3)CC2)c1	?	i	nt	?	nt
COC(=O)c1ccc2nc(C[C@@H]3C[C@@H](C(C)C)[C@H](CNC(=O)C(C)C)C=C3C)[nH]c2c1	?	i	i	?	i
Fc1ccc(CN2Cc3[nH]cnc3C[C@H]2c2nc(-c3ccccc3)no2)cc1	79µM	?	45µM	100µM	i
Cc1ccc2nc3n(c2c1)[C@@H](CNCc1ccccc1)COC3	?	i	i	?	?
COc1ccccc1-c1ccc(C(=O)N2CCC(C(=O)N3CCN(Cc4ccccc4)CC3)CC2)cc1	?	i	nt	?	nt
CC(=O)Nc1cccc(-c2nc(-c3c(C)noc3C)cc3c2cc(-c2ccccc2)n3C)c1	11µM	i	i	?	i
